IMPase Li inh: membrane-permeable IMPase blocker, potentiated with lithium. CHO-M1 cells, IP1 TR-FRET (IP-One), carbachol + lithium. Potency, µM (doses to about 59.4 µM), actives largely listed as inhibitors. 210,000 compounds, 0.35% hits;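 note: IP1 builds up when IMPase is blocked and the TR-FRET signal falls; nearly all actives have a fitted effect of over 50% in size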
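Lithium-sensitised IP1 accumulation assay; M1-expressing CHO cells treated 30 min at 37C with compound. Competitive antibody detection by time-resolved FRET followed a 10 min room-temperature lysis step.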
PNC inhibitor: inhibitors of perinucleolar compartment assembly. PC3M PTB-GFP, PNC prevalence imaging, 16 h; hits give low values. activity change (PNC), negative = inhibition, % at 10 µM. 140,000 compounds, 3.1% hits;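 active = readout at or below -70, meaning at least 70% loss of cells showing the perinucleolar compartment, a nuclear body marking cancer cells; inconclusive = readout between -30 and a set limit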
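Read-out is percentage of cells bearing a perinucleolar compartment, from automated 20x imaging of fixed, Hoechst-stained PC3M PTB-GFP cells. Cells were seeded 4 h, then exposed 16 h to compound (23 nl of library stock) in duplicate plates.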
ALOX12 inhib: blocks human 12-lipoxygenase activity; P18054; purified 12-hLO, xylenol orange hydroperoxide absorbance; Potency, µM (doses to about 57.1 µM), usual class: inhibitors; 150,000 compounds, 0.12% hits; AID 1452; note: nearly all actives have a fitted effect of over 55% in size
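Purified human 12hLO (150 nM), preincubated 15 min with compound, then 40 uM arachidonic acid for 30 min, room temperature, Hepes pH 7.0 with 0.01% Triton X-100. Hydroperoxide detected by ferrous iron/xylenol orange; 573/405 nm absorbance ratio gives reaction progress.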
IMPase inh: membrane-permeable compound that blocks inositol monophosphatase; P97697; CHO-M1 cells, IP1 accumulation, HTRF TR-FRET ratio; inhibition (IP1 accumulation), % at 46.1 µM; 120,000 tested, under 10 active; active = well fitted curve in the direction sought with a large enough effect in the signal ratio, not every such curve was filed as active; inconclusive = small, poorly fitted or top-dose-only effect, or a change in a side signal; inactive = no such curve, though single readings can be large or run the other way; the % refers to the signal ratio;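 note: cells stimulated with carbachol in lithium chloride buffer; higher means more IMPase inhibition seen as more IP1 and lower FRET ratio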
Target sequence (P97697 whole entry, looked up): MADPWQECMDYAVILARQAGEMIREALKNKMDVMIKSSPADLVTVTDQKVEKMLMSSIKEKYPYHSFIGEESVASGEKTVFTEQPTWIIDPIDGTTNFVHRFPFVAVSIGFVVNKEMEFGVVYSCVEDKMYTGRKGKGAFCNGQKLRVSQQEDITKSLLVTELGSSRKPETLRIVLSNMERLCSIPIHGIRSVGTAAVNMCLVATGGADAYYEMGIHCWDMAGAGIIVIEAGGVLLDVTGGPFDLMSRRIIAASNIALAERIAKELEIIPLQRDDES
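Measured: the HTRF emission ratio (665/620 nm) plus the 620 nm donor channel, each fitted to the Hill equation to give AC50. Cells were CHO-M1 given compounds up to 46 uM and a 30 min carbachol stimulation at 37C.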
Numbers stand for hits; . = inactive; ? = inconclusive; / = not tested or not shown; [ ] = dose if it differs, or a comment. The full list was thinned out, with hits kept by preference. Unless noted, calls come from the whole dose curve; as a rule, active = well fitted curve in the direction sought with a large enough effect; inconclusive = small, poorly fitted or top-dose-only effect, or another doubt; inactive = no such curve, though single readings can be large; an effect the other way counts as inactive or inconclusive.

SMILES	IMPase Li inh	PNC inhibitor	ALOX12 inhib	IMPase inh
COc1ccc(S(=O)(=O)N2CCCCC2)cc1NC(=O)CSc1nccn1C	.	/	/	/
Cc1nn(CCc2nn[nH]n2)c2nc(-c3ccc(C4CCCCC4)cc3)cc(C(F)(F)F)c12	.	/	/	/
Cc1cc(C)n2c(SCC(=O)Nc3cc(C)on3)nnc2n1	.	-100.0	.	.
COc1ccccc1N1C(=O)CC(Sc2ncccc2C(=O)O)C1=O (stereo unspecified)	.	-100.0	.	.
COc1ccc(-c2cc(C(F)(F)F)n3nc(C(=O)NCc4ccco4)cc3n2)cc1	.	-114	.	.
CCCCC1=CC2=C(c3ccco3)C(=O)C(C)(OC(=O)c3ccc(OC)cc3)C(=O)C2=CO1 (stereo unspecified)	.	/	.	/
O=C(OCc1nc2ccccc2s1)c1cccc(S(=O)(=O)N2CCOCC2)c1	.	-100	.	.
O=C(Nc1nc2c(s1)CCCC2)c1cc(-c2ccc3c(c2)OCO3)nc2ccccc12	.	?	.	.
CC(Sc1ccc2ccccc2n1)C(=O)O (stereo unspecified)	8.91µM	.	.	?
CCCCN(C(=O)CN1CCOCC1)c1c(N)n(CC(C)C)c(=O)[nH]c1=O	/	-81.2	.	.
CCOC(=O)CSc1nc(C)cc(C)c1C#N	.	.	.	.
CC(C)CN(C(=O)CN1CCC(C)CC1)c1c(N)n(CC(C)C)c(=O)[nH]c1=O	.	/	/	/
Cn1c(=O)c(-c2ccc(Cl)cc2)nc2cnc(Oc3cccc(Cl)c3)nc21	13µM	/	/	/
CCOc1cc(/C=N\NC(N)=O)cc(Br)c1OC(C)C	.	-97	.	/
COc1ccc(-c2cc(C(=O)N/N=C/c3ccc(O)cc3)[nH]n2)cc1	/	/	.	/
S=C(Nc1cccc(Cl)c1)N1CCN(Cc2ccccc2)CC1	.	-80	.	/
CCCC[C@@H]1C[C@H]1C(NC(=O)c1ccco1)c1ccc(Cl)cc1 (stereo partly specified)	.	/	.	/
N#Cc1c(-c2ccccc2)nc(SCC(=O)Nc2ccccc2F)[nH]c1=O	10µM	.	.	/
CCC(=O)Nc1nnc(CCc2ccccc2)s1	.	.	.	.
CC1=C([N+](=O)[O-])C(c2cccc(Br)c2)C2=C(N1)c1ccccc1C2=O (stereo unspecified)	.	-82.8	.	.
Cc1ccc(NP(=O)(c2ccc(N(C)C)cc2NC(=O)c2cccs2)N2CCOCC2)cc1 (stereo unspecified)	.	.	.	.
O=C(CSc1ccc2c(c1)OCCO2)NCc1ccco1	.	.	.	.
OCCCN=C1CCCCC1	.	/	.[11.4 µM]	/
O=C(NCC1CCCO1)c1ccc2c(=O)n(Cc3ccco3)c(SCC(=O)N3CCCC3)nc2c1 (stereo unspecified)	.	.	.	.
Cn1c(=O)c2c(ncn2CCCc2ccccc2)n(C)c1=O	.	-89	.	.
SMILES	IMPase Li inh	PNC inhibitor	ALOX12 inhib	IMPase inh
CC(N)CN (stereo unspecified)	.	/	.	/
CCOc1ccc(-n2nnnc2-c2nc3ccccc3s2)cc1	?	.	.	/
O=C(O)[C@H](Cc1ccccc1)N1C(=O)c2ccccc2C1=O	.	/	.[11.4 µM]	/
Cc1cc(NC(=O)c2cc(-c3ccccn3)nc3ccccc23)no1	.	.	.	.
Cc1ccc(C=Nc2ccccc2C(N)=O)cc1	.	-113.4	.	.
CC(C)CCOCc1nc2sc3c(c2c(=O)[nH]1)CCC(C)C3 (stereo unspecified)	.	.	.	.
O=C1c2ccccc2-c2ccc(N=[N+]([O-])c3ccc4c(c3)C(=O)c3ccccc3-4)cc21	.	/	.[11.4 µM]	/
O=C(CCn1c(=O)oc2ccccc21)NCc1ccc2c(c1)OCO2	.	.	.	.
C[N+](C)(C)CCOP(=O)(O)OP(=O)([O-])OC[C@H]1O[C@@H](n2ccc(N)nc2=O)[C@H](O)[C@@H]1O	.	-105.3	.	/
COc1ccccc1Nc1nccc(N(C)C)c1C#N	.	/	/	/
COc1ccccc1C(c1nnnn1CC1CCCO1)N1CCC(C(N)=O)CC1 (stereo unspecified)	.	-100	.	.
CC(=O)[C@@H](C)CCO[C@@]1(C)OCC[C@@H]1C	.	/	.[11.4 µM]	/
COc1ccc(N(C(=O)c2ccccc2C)S(=O)(=O)c2cccs2)cc1	.	-96.7	.	/
COC(CNC(=O)c1ccc2c(c1)nc(C)n2-c1ccc(F)c(F)c1)OC	.	-91.0	.	.
CC(C)(C)Cn1c(=O)[nH]c(=O)c2cc([N+](=O)[O-])cnc21	.	-114	.	/
CCCCCCC(=O)Nc1cc2c(C)cc(=O)oc2cc1C	.	-119	.	.
COc1ccc(-c2nc3cnc(OC)nc3n(CCc3ccccc3)c2=O)cc1	7.1µM	/	/	/
CCOCCn1cnc2sc(C(=O)Nc3nc(C)c(C(=O)OCC)s3)c(C)c2c1=O	.	-81.7	.	.
CC(C)(C)NCC(O)COc1cccc2c1C[C@H](O)[C@H](O)C2 (stereo partly specified)	.	-114.6	.	/
Cc1cc(N2CCC(C)CC2)nc(SCC(=O)c2ccccc2)n1	.	-119	.	.
CCOC(=O)c1c(C)oc2cc(Br)c(OC(C)C(=O)OCC)cc12 (stereo unspecified)	.	-100.0	.	.
CCCCn1cnc2c(SC)ncnc21	.	/	.[11.4 µM]	/
O=C(O)C1CC=CCC1C(=O)N1CCN(c2nc(-c3ccccc3Cl)c3cc(Br)ccc3n2)CC1 (stereo unspecified)	11.2µM	.	.	?
COc1ccccc1NC(=O)c1ccc(NC(=O)COC(=O)CC(NC(=O)c2ccccc2Cl)c2ccccc2)cc1 (stereo unspecified)	.	.	.	/
COC(=O)c1c(NC(=O)c2ccco2)sc(C)c1C	.	-80.7	.	.
SMILES	IMPase Li inh	PNC inhibitor	ALOX12 inhib	IMPase inh
CCC(NC(=O)c1ccc([N+](=O)[O-])cc1[N+](=O)[O-])c1ccccc1 (stereo unspecified)	.	.	.	.
CCCc1nc(SCC(=O)Nc2cc(C)on2)c2ccccc2n1	?	.	.	.
CC1=C(C(=O)Nc2ccccc2F)C(c2ccsc2)C2=C(CC(C)(C)CC2=O)N1 (stereo unspecified)	.	.	.	/
O=C(OCn1nnc2ccccc2c1=O)C1CCN(S(=O)(=O)c2cccs2)CC1	.	-100.0	.	.
COc1ccc(-n2nc(C(=O)c3cccs3)cc(-c3nc4ccccc4[nH]3)c2=N)cc1	.	.	.	.
CCN1CCN(CC2CC3C=CC2C3)CC1 (stereo unspecified)	.	.	.	.

Source: PubChem BioAssay
